In PubChem BioAssay AID1259415 (National Center for Advancing Translational Sciences (NCATS), 2018):
Among all 410,000 compounds or so, about 18,000 (4.4%) were called active. Roughly 7% stayed inconclusive and do not appear here. For the sample, actives were picked, then their nearest neighbours and some compounds at random. Unmarked numbers belong to inactive results. Cut-off read from the data, not from the text of the source: active = activity change below about -60%; inconclusive = no clear call, values can overlap the other calls; inactive = above about -39%.

Test: qHTS Assay for inhibitors of the human cytomegalovirus (HCMV)
Conditions: HFF cells, HCMV-luciferase reporter, 72 h; at 57.5 µM; active compounds read low
In short: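 Human foreskin fibroblasts infected with luciferase-reporter HCMV at MOI 1 PFU/cell, compounds at two doses. Luciferase measured 72 h post infection; normalized to buffer-only basal and Salinomycin (10uM) controls.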
% is set by controls: 0 for no effect and ±100 for the full control effect.

Compared with `COc1cccc(NC(=S)NC(=O)c2c(Cl)c(C)nn2C)c1`, `COc1cccc(CNc2ncc(-c3ccccc3)n2C)c1` is higher in activity change, negative = inhibition: 12.6% for the first, 34.7% for the second.

Compared with `COc1ccc(N2CCN(S(=O)(=O)CCNC(=O)C34CC5CC(CC(C5)C3)C4)CC2)cc1`, `CC(C)OC(=O)CN1CCN(c2ccc(Cl)cc2)CC1` is higher in activity change, negative = inhibition: -36.2% for the first, -25.8% for the second.

Going from `CCOc1ccccc1OCCCNCc1ccccc1` to `O=C(COc1ncnc2ccccc12)NC(=O)NCc1ccccc1`, the activity change, negative = inhibition falls from -10.8% to -32.5%.

Compared with `CN(C)CCNC(=O)Cc1ccc([N+](=O)[O-])cc1`, `COc1ccc(CNC(=O)COc2cccnc2[N+](=O)[O-])cc1` is higher in activity change, negative = inhibition: -3.93% for the first, 1.06% for the second.

Going from `COc1ccc(Nc2cc(C(=O)NCCCN(C)c3ccccc3)c3ccccc3n2)c(OC)c1` to `COc1cccc(CNC(=O)Cc2csc3nc(-c4ccccc4)cn23)c1`, the activity change, negative = inhibition falls from -2.95% to -6.98%.

Going from `COc1cccc(-c2nnc(SCC(=O)N3CCC(C)CC3)o2)c1` to `COc1cccc(-n2c(SCC(=O)NC3CCCCC3)nc3n[nH]c(C)c3c2=N)c1`, the activity change, negative = inhibition rises from -9.59% to 28%.

Compared with `COc1cc(-c2noc(-c3ccc(N4CCCC4)c([N+](=O)[O-])c3)n2)cc(OC)c1OC`, `COc1cc(-c2noc(C3CCCN(S(=O)(=O)c4cccc(Cl)c4)C3)n2)cc(OC)c1OC` (stereo not drawn) is higher in activity change, negative = inhibition: -6.79% for the first, 41.5% for the second.

Going from `CC(=O)c1ccc(NC(=O)COc2ccccc2-c2nc(-c3ccccc3)no2)cc1` to `Cc1ccc2nc(COc3ccc(NC(=O)COc4ccccc4F)cc3)cc(=O)n2c1`, the activity change, negative = inhibition rises from 13.9% to 20.4%.

Compared with `COc1ccc(-c2noc(CSc3nnc(-c4ccccc4)n3-c3ccc(F)cc3)n2)c(OC)c1`, `COc1ccc(-c2noc(CCC(=O)N(C)c3ccccc3C)n2)cc1` is lower in activity change, negative = inhibition: -21.4% for the first, -35.9% for the second.

Going from `O=C1CN(C(=O)Nc2ccccc2C(F)(F)F)C(c2ccccc2)c2c(sc3c2CCCC3)N1` (stereo not drawn) to `O=C1CCCc2cc(S(=O)(=O)N3CCCC(C(=O)NCc4ccccc4)C3)ccc2N1` (stereo not drawn), the activity change, negative = inhibition rises from -16.6% to -3.71%.

Compared with `CCCCOc1ccc(N(CC(=O)NCC2CCCO2)C(=O)CCC(=O)Nc2cc(C)ccn2)cc1` (stereo not drawn), `CCCCCCCCN1C(=O)[C@H](CC(=O)NCc2cccc3ccccc23)C[C@@]2(C(=O)OC)CCCCC=C12` is lower in activity change, negative = inhibition: 36.3% for the first, 11.4% for the second.

First: CC(C)Oc1ccc(/C=N/NC(=O)c2nnn(-c3nonc3N)c2CN(C)C2CCCCC2)cc1
Second: CN(C)Cc1c(C(=O)N/N=C/c2ccccc2OCc2ccc(F)cc2)nnn1-c1nonc1N
The activity change, negative = inhibition of the first is higher: 7.96% for the first, -6.09% for the second.

Going from `CC(C)c1ccc(NC(=O)c2ccc3c(O)c(S(=O)(=O)c4ccccc4)c(=O)[nH]c3c2)cc1` to `Cc1nc2ccc(S(=O)(=O)N(CC(=O)Nc3ccc(F)cc3)Cc3ccccc3)cc2s1`, the activity change, negative = inhibition falls from 2.46% to -20.3%.

First: Cc1ccc(C2CC2C(=O)NN)cc1 (stereo not drawn)
Second: CCn1c(C(C)NC(=O)c2ccc(C)cc2)n[nH]c1=S (stereo not drawn)
The activity change, negative = inhibition of the first is lower: 7.91% for the first, 12.4% for the second.

Compared with `O=C(O)C1CSC(c2cccnc2)N1` (stereo not drawn), `O=C(NCc1ccncc1)C(=O)NCc1ccco1` is lower in activity change, negative = inhibition: -2.83% for the first, -17.8% for the second.

Compared with `COC(=O)c1cccc(Cn2nnc3sc4c(c3c2=O)CCC(C(C)(C)C)C4)c1` (stereo not drawn), `CCOC(=O)c1cc2c(=O)n3ccccc3nc2n(CC2CCCO2)c1=NC(=O)c1ccc(C(C)(C)C)cc1` (stereo not drawn) is lower in activity change, negative = inhibition: 27.6% for the first, 23.6% for the second.

Going from `O=c1[nH]c2cc(Br)ccc2n2cccc12` to `Cc1cccc(C2CC(=O)Oc3c2c(=O)n(C)c2ccccc32)c1` (stereo not drawn), the activity change, negative = inhibition rises from -16.7% to 18.7%.

Compared with `O=C(CN1CCN(c2ccc(Cl)cc2)CC1)NCc1cccs1`, `COc1cc(C(=O)NCC(c2ccc(Cl)cc2)N2CCOCC2)cc(OC)c1OC` (stereo not drawn) is higher in activity change, negative = inhibition: -26.2% for the first, 3.59% for the second.

Going from `CCC(=O)N1CCc2cc(Br)cc(S(=O)(=O)Nc3ccc(C)cc3C)c21` to `CCC(=O)N1CCc2cc(CNC(=O)Nc3ccccc3Cl)ccc21`, the activity change, negative = inhibition rises from -2.54% to 38.6%.

First: CCN1N=C(c2ccccc2)CCC1=O
Second: C/C(N)=C(/C#N)C(=O)COC(=O)C1=NN(c2ccccc2)C(=O)CC1
The activity change, negative = inhibition of the first is lower: -24.2% for the first, 36.4% for the second.

Going from `CCOc1ccc(-n2c(SCC(=O)NCc3ccccc3)nc3n[nH]c(C)c3c2=N)cc1` to `COc1ccc(-n2c(SCC(=O)Nc3ccc(Cl)c(C)c3)nc3n[nH]c(C)c3c2=N)cc1`, the activity change, negative = inhibition falls from 35.6% to 0%.

First: Cc1ccc(Cc2nnc(SCC(=O)Nc3ccccc3C)[nH]c2=O)cc1
Second: COc1ccc(Cc2nnc(SC)[nH]c2=O)cc1
The activity change, negative = inhibition of the first is higher: -1.67% for the first, -30.1% for the second.

Going from `Cc1ccc(C)c(N2CCN(S(=O)(=O)c3ccc4c(c3)C(C(C)C)C(=O)N4)CC2)c1` (stereo not drawn) to `Cc1ccc(NS(=O)(=O)c2ccc3c(c2)CC(=O)N3)cc1Cl`, the activity change, negative = inhibition rises from -24.7% to 7.34%.

Compared with `CCOc1ccc(NC(=O)CN(C)C(=O)c2c(C)noc2C)cc1OCC`, `COc1ccc(N(C(=O)c2snc(C(N)=O)c2N)C(C(=O)NC2CCCC2)c2ccco2)cc1OC` (stereo not drawn) is lower in activity change, negative = inhibition: -5.36% for the first, -8.05% for the second.

Compared with `Cc1ccccc1-c1nc2cc(NC(=O)c3cccc(OCCC(C)C)c3)ccc2o1`, `Cc1cc(N2C(=O)C(=O)/C(=C(/O)c3ccccc3)C2c2cccc(Br)c2)no1` (stereo not drawn) is lower in activity change, negative = inhibition: -15.9% for the first, -20.6% for the second.

First: CCOC(=O)C1CCCN(C(=O)c2sc3nc(C)nc(N4CCOCC4)c3c2C)C1 (stereo not drawn)
Second: CCOC(=O)N1CCN(C(=O)CSc2nc(C)nc3c2c(=O)n(C)c(=O)n3C)CC1
The activity change, negative = inhibition of the first is higher: -14% for the first, -22.5% for the second.

Compared with `CC(=O)c1ccc(NC(=O)c2sc3nc4n(c(=O)c3c2C)CCCCC4)cc1`, `O=C(NCc1ccccc1Cl)c1cccn1-c1nnc(N2CCCCC2)s1` is lower in activity change, negative = inhibition: 23.1% for the first, 0% for the second.

Going from `CCN(CC)S(=O)(=O)c1ccc(C(=O)N=c2sc3cccc(OC)c3n2C)cc1` to `CN(Cc1ccccc1)C(=O)c1cc2c(=O)n(C)c3ccccc3c2s1`, the activity change, negative = inhibition rises from -2.8% to 2.36%.

Going from `CCOc1ccc(C(C(=O)NC2CCCC2)N(C(=O)c2snc(C(N)=O)c2N)C2CCCC2)cc1` (stereo not drawn) to `CC(C)NC(=O)N1CC(=O)N2[C@H](CO)[C@@H](c3ccc(Br)cc3)[C@H]2C1`, the activity change, negative = inhibition rises from -24.5% to 1.46%.

First: CCc1cc2c(cc3c(=O)n(CC(=O)N4CCN(c5cc(Cl)ccc5C)CC4)nc(CC)n32)s1
Second: Cc1oc(C)c2c(=O)cc(-c3ccc4c(c3)OCO4)cc(OC(=O)c3ccc(Cl)cc3)c12
The activity change, negative = inhibition of the first is higher: 12.7% for the first, 8.11% for the second.

Compared with `Cn1c(=O)c2c(SCC(=O)N3CCOCC3)nc(C3CC3)nc2n(C)c1=O`, `O=C(OCc1cc(=O)n2nc(C3CC3)sc2n1)c1ccccc1Cl` is lower in activity change, negative = inhibition: -3.56% for the first, -5.87% for the second.

Going from `Cn1nnnc1SCCCNCc1cccc(OCc2ccc(Cl)cc2)c1` to `NS(=O)(=O)c1ccc(CCNC(=O)COC(=O)COc2cccc(C(F)(F)F)c2)cc1`, the activity change, negative = inhibition falls from 12.4% to -3.4%.

Compared with `CC(=O)OC[C@@H]1CN(Cc2ccccc2)C[C@H](n2cnc3c(NCc4ccco4)ncnc32)O1`, `CN(c1ccccc1)c1nc(N)c([N+](=O)[O-])c(NCc2ccco2)n1` is lower in activity change, negative = inhibition: -0.673% for the first, -22.9% for the second.

Compared with `CC(NCCc1ccc(S(N)(=O)=O)cc1)C(=O)NCc1ccccc1` (stereo not drawn), `O=C(NCCc1ccccc1)C(=O)NCC(c1ccco1)S(=O)(=O)c1ccccc1` (stereo not drawn) is higher in activity change, negative = inhibition: -27.8% for the first, -21.8% for the second.

Going from `O=[N+]([O-])c1cc(-c2nc(-c3ccccc3)no2)ccc1NCc1ccco1` to `COc1ccc(-n2nnc(-c3nsc(NC(=O)c4ccc(C)c(C)c4)n3)c2C)cc1Cl`, the activity change, negative = inhibition falls from 82.5% to -9.03%.

With `CN(C)CCNC(=O)c1ccc(Cl)c2cc3ccccc3nc12` the activity change, negative = inhibition was -98.5% (active).
With `COc1ccc(-c2cc(-c3nc(-c4cc(OC)c(OC)c(OC)c4)no3)[nH]n2)c(OC)c1` the activity change, negative = inhibition was -68.8% (active).
In the case of `COc1ccc(-c2nc(-c3ccccc3)no2)c(OC)c1`, the activity change, negative = inhibition was -60.9% (active).
For `Nc1nonc1-n1nnc(C(=O)N/N=C/c2cc(Br)ccc2O)c1CSC1=NCCS1`, the activity change, negative = inhibition was -103% (active).
With `Cc1ccc(C2NC(C(=O)O)CS2)cc1` (stereo not drawn) the activity change, negative = inhibition was -64.5% (active).
With `O=C(CN1CCN(c2ccc(Cl)cc2)CC1)c1ccccc1` the activity change, negative = inhibition was -68.8% (active).
For `CSc1nc(-c2ccccc2)nc(C(Cl)Cl)n1`, the activity change, negative = inhibition was -99.4% (active).
In the case of `O=C1CC(c2ccccc2)=NN1c1ccc([N+](=O)[O-])cc1`, the activity change, negative = inhibition was -78% (active).
In the case of `COc1ccc(Cc2nnc(N/N=C/c3ccccc3O)[nH]c2=O)cc1OC`, the activity change, negative = inhibition was -97.9% (active).
For `Cc1nc(N2CCOCC2)c2c(C)c(C(=O)Nc3ccc(C(F)(F)F)cc3)sc2n1`, the activity change, negative = inhibition was -84.9% (active).
In the case of `COc1cc(C(C(=O)NC2CCCC2)N(Cc2ccccc2)C(=O)c2snc(C(N)=O)c2N)ccc1O` (stereo not drawn), the activity change, negative = inhibition was -99.2% (active).
For `CCCc1nc(SCC(=O)N2CCCC2)c2c(=O)n(C)c(=O)n(C)c2n1`, the activity change, negative = inhibition was -70.5% (active).
In the case of `COc1cccc(CNc2nc(C(F)(F)F)nc3ccccc23)c1`, the activity change, negative = inhibition was -73.3% (active).
With `c1coc(CNc2ncnc3ccccc23)c1` the activity change, negative = inhibition was -64.6% (active).
With `NS(=O)(=O)c1ccc(CCNc2nc(C(F)(F)F)nc3ccccc23)cc1` the activity change, negative = inhibition was -68.6% (active).
With `COc1ccc(CNc2ncnc3ccccc23)cc1` the activity change, negative = inhibition was -91.4% (active).
With `c1ccc(-c2nc(NCc3ccco3)c3ccccc3n2)cc1` the activity change, negative = inhibition was -68% (active).
With `Cc1ccc(-n2c(SCC(=O)NCCC3=CCCCC3)nc3n[nH]c(C)c3c2=N)cc1Cl` the activity change, negative = inhibition was -93.6% (active).
